High-throughput results (PubChem)
Sampled rows, rich in hits. Any-hit rate of the full collection: about 1.6%.
Peg3 imprint = qHTS Assay for Compounds that Induce Erasure of Genomic Imprints. mouse ES Peg3-LacZ reporter, beta-gal luminescence, 40 h. Potency, µM (highest dose often 60.7 µM), actives largely listed as activators. 110,000 tested, 0.02% active. AID 1948, 2009
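Readout: BetaGlo luminescence (5 min, room temp) for LacZ from the normally silent maternal Peg3 allele in female Peg3LacZ-Neo ES cells. Cells 300/well, 40 h, 37C, 5% CO2. Data normalized per plate to negative controls.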
p53ts 32C kill = qHTS Screen for Compounds that Selectively Target Cancer Cells with p53 Mutations: Cytotoxicity of p53ts Cells at the Permissive Temperature | 130,000 tested, 0.93% active | Potency, µM (top dose mostly 46.1 µM), actives largely listed as cytotoxic | H1299-p53A138V at 32C, ATP luminescence viability, 24 h; note: nearly all actives have a fitted effect of over 55% in size
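H1299-p53 A138V cells (temperature-sensitive p53) exposed 24 h to up to 46 uM compound at 32C, where p53 is wild-type in conformation. Viability read as ATP luminescence and normalised to DMSO and 100 uM tamoxifen. AC50 fitted with the Hill equation.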
p53ts 39C kill = qHTS Screen for Compounds that Selectively Target Cancer Cells with p53 Mutations: Cytotoxicity of p53ts Cells at the Nonpermissive Temperature; H1299-p53A138V viability at 39C, ATP luminescence, 24 h; Potency, µM (highest dose often 46.1 µM), hits mostly cytotoxic; 130,000 tested, 1.5% active; AID 902, 2007; note: nearly all actives have a fitted effect of over 55% in size
Of the large screens only hits and unclear results are named; the others gave an inactive call. Calls come from the whole dose curve; as a rule, active = well fitted curve in the direction sought with a large enough effect; inconclusive = small, poorly fitted or top-dose-only effect, or another doubt; inactive = no such curve, though single readings can be large; an effect the other way counts as inactive or inconclusive.

COc1ccc(NC(=O)c2oc3ccc(S(=O)(=O)N(C)C4CCCCC4)cc3c2C)cc1	p53ts 39C kill inconclusive
CC(C)(COCC1CO1)COCC1CO1 (centres undefined)	none
C[C@@H](Cc1ccc2c(c1)OC(C(=O)O)(C(=O)O)O2)NC[C@H](O)c1cccc(Cl)c1	none (no result: Peg3 imprint)
CCC(=O)OC1CCC2C3CCc4cc(O)ccc4C3CC[C@]12C (some centres undefined)	p53ts 32C kill inconclusive, p53ts 39C kill 10µM
Cc1ccc2nc(N3CCC(C(=O)N4CCC5(CC4)OCCO5)CC3)sc2c1	none (no result: Peg3 imprint)
COc1cc2c(cc1OC)[C@@]13CCN4C=C5CCO[C@H]6CC(=O)N2[C@@H]1[C@@H]6[C@H]5C[C@H]43	none (no result: Peg3 imprint)
CN1[C@@H]2CC[C@H]1CC(O[C@@H](c1ccccc1)c1ccccc1N)C2 (some centres undefined)	none (no result: Peg3 imprint)
COc1ccc(CCN)cc1O	none
c1cc(OCC2CO2)cc(OCC2CO2)c1 (centres undefined)	p53ts 39C kill 25.1µM
CC(C)C[C@H](NP(=O)(O)O[C@@H]1O[C@@H](C)[C@@H](O)[C@@H](O)[C@H]1O)C(=O)N[C@@H](Cc1c[nH]c2ccccc12)C(=O)O	none (no result: Peg3 imprint)
COc1cc2c3cc1Oc1c(O)c(OC)cc4c1[C@@H](Cc1ccc(cc1)Oc1cc(ccc1O)C[C@H]3N(C)CC2)N(C)CC4	none
O=C(O)[C@@H]1[C@H](C(=O)O)[C@]2(Cl)C(Cl)=C(Cl)[C@@]1(Cl)C2(Cl)Cl	p53ts 32C kill inconclusive, p53ts 39C kill 1µM
CNC(C(=O)c1ccccc1)C(OC)c1ccccc1 (centres undefined)	none
CN[C@@H]1C[C@H](c2ccc(Cl)c(Cl)c2)c2ccccc21	p53ts 39C kill 25.1µM
Cc1ccc(-c2nc(S(=O)(=O)c3ccccc3)c(SCC(=O)NC3CCCCC3)o2)cc1	p53ts 39C kill 1.6µM
C[C@@]12CC[C@H]3[C@@H](CC[C@@H]4C[C@H](O)CC[C@]43C)[C@H]1CC[C@H]2O	none (no result: Peg3 imprint)
C[C@H]1CC[C@@]2(NC1)O[C@@H]1C[C@@H]3[C@@H]4CC=C5C[C@@H](O)CC[C@]5(C)[C@@H]4CC[C@]3(C)[C@H]1[C@@H]2C	none
CC(Oc1ccccc1)C(=O)Nc1ccc(C(=O)OCc2cc(=O)n3nc(C4CC4)sc3n2)cc1 (centres undefined)	p53ts 32C kill inconclusive, p53ts 39C kill inconclusive
N[C@H](Cc1ccc(N(CCCl)CCCl)cc1)C(=O)O	none (no result: Peg3 imprint)
CCOC(=O)c1ccc(N2C(=O)c3n[nH]c(-c4cccs4)c3C2c2ccc(Cl)cc2Cl)cc1 (centres undefined)	p53ts 32C kill inconclusive, p53ts 39C kill inconclusive
O=C(O)C[C@H]1OCC=C2CN3CC[C@@]45C6=CC(=O)C(=O)C([N+](=O)[O-])=C6N[C@H]4[C@H]1[C@H]2C[C@@H]35	none
Cc1ccc(C(=O)COC(=O)c2cccc(NC(=O)c3ccc(Br)cc3)c2)cc1	p53ts 32C kill inconclusive, p53ts 39C kill 7.94µM
CC(C)=CCCC1(C)C=Cc2c(O)c3c(c(CC=C(C)C)c2O1)OC12C(=CC4CC1C(C)(C)OC2(C/C=C(/C)C(=O)O)C4O)C3=O (centres undefined)	p53ts 32C kill 5.01µM, p53ts 39C kill 5.01µM
C[C@@H]1CC[C@@H]2N(C1)C[C@H]1[C@@](O)([C@H](O)C[C@]3(O)[C@H]4CC[C@H]5[C@]6(O)O[C@]4(C[C@]13O)[C@@]5(C)CC[C@@H]6O)[C@@]2(C)O	none
Cc1cccn2c(=O)cc(COc3cccc(NC(=O)COc4ccc(F)cc4)c3)nc12	p53ts 32C kill inconclusive, p53ts 39C kill 7.9µM
COc1c(C)cc(Br)cc1C(=O)Nc1ccc(-c2nc3ncccc3o2)cc1	p53ts 39C kill 6.3µM
CCCCC[CH2][Hg][S]C1=C2N=CNC2NC(N)=N1 (centres undefined)	none (no result: p53ts 32C kill, p53ts 39C kill)
CCn1nc(-c2cccs2)nc2c(=O)n(C)c(=O)nc1-2	p53ts 32C kill 2µM, p53ts 39C kill 3.98µM
CC(=O)[O][Hg][c]1ccccc1	p53ts 32C kill 1µM, p53ts 39C kill 1.58µM
CN1CC[C@@]2(C)c3cc(O)ccc3N(C)C12 (some centres undefined)	none (no result: p53ts 32C kill, p53ts 39C kill)
C(=C/c1ccccc1)/CN1CCN(CCOC(c2ccccc2)c2ccccc2)CC1	p53ts 39C kill 31.6µM
O=C(O)[C@H](Cc1cnc[nH]1)N1C(=O)c2ccccc2C1=O	none
CC(C)=CCCC1(C)C=Cc2c(O)c3c(c(CC=C(C)C)c2O1)OC12C(=CC4CC1C(C)(C)OC2(C/C=C(/C)C(=O)O)C4=O)C3=O (centres undefined)	p53ts 32C kill 3.98µM, p53ts 39C kill 6.31µM
NCCc1c[nH]c2ccccc12	none
CNc1ccccc1C(=O)O	none
C=C[C@@H]1CN2CC[C@H]1CC2[C@H](O)c1ccnc2ccccc12 (some centres undefined)	none (no result: p53ts 32C kill, p53ts 39C kill)
Cc1cc[c]([Sb]2[O]C([C@H](O)[C@H](O)C(=O)O)[C@@H](CO)[O]2)cc1 (some centres undefined)	none (no result: p53ts 32C kill, p53ts 39C kill)
COc1cc2c(cc1OC)-c1c(OC)c(OC)cc3c1C(C2)N(C)CC3 (centres undefined)	none
CC(=O)OC1C[C@H](O[C@@H]2C(O)C[C@H](O[C@@H]3C(O)C[C@@H](OC4CC[C@]5(C)C(CCC6C5CC(O)[C@@]5(C)C(C7=CC(=O)OC7)CC[C@@]65O)C4)OC3C)OC2C)O[C@H](C)[C@H]1O[C@H]1OC(CO)C(O)C(O)C1O (some centres undefined)	p53ts 39C kill inconclusive
O=C(O)C[SH+]CC(=O)O.O=C(O)C[SH+]CC(=O)O.[Cu]	none (no result: p53ts 32C kill, p53ts 39C kill)
CC(C)CCCC1(C)C=Cc2c(O)c3c(c(CCC(C)C)c2O1)OC12C(CC4CC1C(C)(C)OC2(CCC(C)C(=O)O)C4O)C3=O (centres undefined)	Peg3 imprint inconclusive, p53ts 39C kill inconclusive
Cc1ccc(-c2nc(S(=O)(=O)c3ccc(C)cc3)c(SCC(=O)Nc3ccc(F)cc3)o2)cc1	p53ts 39C kill inconclusive
CNc1ccc2oc(C[C@@H]3OC4(CC[C@@H]3C)O[C@H](C(C)C(=O)c3ccc[nH]3)[C@H](C)C[C@H]4C)nc2c1C(=O)O (some centres undefined)	none (no result: p53ts 32C kill, p53ts 39C kill)
